Drawing on ChEMBL document CHEMBL4513216, “Probing the Open Global Health Chemical Diversity Library for Multistage-Active Starting Points for Next-Generation Antimalarials” (ACS Infect Dis, 2020), this text covers INHIBITION for 57 compounds.

Out of some 69,000 compounds screened, about 8,600 (12%) showed an effect of 50% or more. This excerpt belongs to a sample that is enriched for strong results.

For the assay, the system named is Plasmodium berghei. The assay is described as follows: Screen against P. berghei liver stage (PbLuc), transformed with Luciferase, at 10uM. In kind it is functional, HepG2. The conditions noted are these: tested at 10 uM.
For `COC(=O)C(NC(=O)CC(C)C)c1cc(F)ccc1F` (configuration not stated), the INHIBITION is reported as 15.6%.

As for `O=C(NC1(c2nccs2)CCCC1)c1[nH]nc(C2CC2)c1Cl`, the INHIBITION is recorded as 56.6%.

For `COc1ccc(Cl)cc1-n1nc(C2CCCC2)nc1Cn1cnnn1`, the INHIBITION is given as 70.4%.

Take `COc1ccc2c(C(=O)N(C)C)cc(-c3cnc(N)nc3)nc2c1`: the INHIBITION is 15.7%.

As to `CC(=O)N(Cc1noc(C2CC2)n1)C1CCN(Cc2cccnc2)C1` (configuration not stated), the INHIBITION is given as 25.7%.

Turning to `Cc1nnc(NCCc2nc3ccc(F)cc3n2C)c(C#N)c1C`, the INHIBITION is 34.1%.

`COc1cncc(-n2ccnc2-c2ccc(C(=O)O)s2)c1`: the INHIBITION was found to be 14.6%.

Consider `COCCNC(=O)c1ccoc1CN1c2ccccc2CC1C` (configuration not stated), for which the INHIBITION is 20.9%.

On to `CCC(=O)NC1CCCN(Cc2ccc(NC(C)=O)cc2)C1` (configuration not stated), for which the INHIBITION is reported as 27.6%.

Regarding `N#Cc1cccc(CN2C(=O)c3ccccc3CS2(=O)=O)c1`, the INHIBITION is on record as -0.85%.

As for `Cc1ccccc1C1(C(=O)NCCN2CCC(C)CC2)CCOCC1`, the INHIBITION came to 55.1%.

Consider `Cn1ncc2c(NCCC34CCCN3CCC4)nc(C3CCCC3)nc21`, for which the INHIBITION is -12.2%.

For `CC(NCC1CCS(=O)(=O)CC1)c1cccc(OC(F)F)c1` (configuration not stated), the INHIBITION was 2.97%.

Take `Cc1csc(N2CCN(C(=O)C3(C#N)CCCCC3)CC2)n1`: the INHIBITION was 24.635%.

As to `Cn1cc(CN2CCC3(CC2)CCN(Cc2ccccn2)CC3)cn1`, the INHIBITION is reported as 41.2%.

For the compound `N#Cc1cccc(CN2C(=O)C3(CCNCC3)Nc3ccccc32)c1`, the INHIBITION is 25.5%.

With `O=C(NCc1ccccn1)[C@@H]1CCO[C@@H]2CCN(Cc3ccoc3)C[C@H]21`, the INHIBITION is on record as 54.6%.

On to `CCN1CCN(C(C)CNC(=O)Nc2nnc(C(C)C)s2)CC1` (configuration not stated), for which the INHIBITION was -11.6%.

In the case of `CN(C)c1ccc(CNC(=O)Nc2ccc(S(=O)(=O)C(F)F)cc2)cc1`, the INHIBITION worked out at -3.99%.

In the case of `O=C(NCC1OCCc2cn(CC3CCOCC3)nc21)c1ccsc1` (configuration not stated), the INHIBITION is listed as 49.3%.

On to `CC(C)Oc1ccc(NCc2ccc([S+](C)[O-])cc2)c(F)c1` (configuration not stated), for which the INHIBITION was determined as 93.1%.

Regarding `NC(=O)c1cccc(-c2cnc(C3CCCNC3)cn2)c1` (configuration not stated), the INHIBITION came out at 34.3%.

With `CNS(=O)(=O)CC(=O)NCc1cc2c(s1)CCC(C)(C)C2`, the INHIBITION amounted to -19.3%.

In the case of `O=C1COC2(CCN(C(=O)c3ccoc3)CC2)CN1Cc1cccnc1`, the INHIBITION is recorded as 0.112%.

Turning to `CCCn1nc(C)c(C(=O)N(C)[C@@H]2CC[C@@H](N3CCCC3)[C@@H]2O)c1C`, the INHIBITION stood at 32%.

For `O=C(NCC1CC1)[C@@H]1C[C@@H]2CCN(Cc3ccccc3)C[C@H]2O1`, the INHIBITION was found to be 0.618%.

In the case of `Cc1cnn(CC2CCCN2Cc2noc(-c3ccccc3)n2)c1` (configuration not stated), the INHIBITION is on record as 23.5%.

Turning to `O=C1NCC(C(=O)NCc2ccccc2CN2CCOCC2)N1` (configuration not stated), the INHIBITION came to 15.2%.

Consider `Cc1nc(CN2CCC(c3nc4ccccc4n3C)CC2)co1`, for which the INHIBITION is 42.3%.

As for `CC(=O)c1cc(CC(=O)NCc2ccc(F)cc2)cs1`, the INHIBITION worked out at -38.2%.

In the case of `COc1c(CNC2CCCOc3ccc(F)cc32)c(C(C)C)nn1C` (configuration not stated), the INHIBITION is 0.914%.

Regarding `CN(C)c1cccc(C2CCCN2S(=O)(=O)c2cn(C)cn2)n1` (configuration not stated), the INHIBITION is on record as -52.6%.

For `CN1CCCC1c1cncc(C(=O)NCCN2CCCC2)n1` (configuration not stated), the INHIBITION stood at -40.1%.

Turning to `O=C(NCc1cncc2c1CCN(Cc1ccccc1)C2)C1CC1`, the INHIBITION is listed as -27.9%.

Turning to `CNc1ncccc1CN1CCN(C)CC(C(N)=O)C1` (configuration not stated), the INHIBITION is reported as 33.2%.

As for `c1cncc(OC[C@@H]2CCC[C@@]23CN(Cc2nccs2)CCO3)c1`, the INHIBITION is listed as 66%.

As for `Cc1cccn2c(=O)cc(OC(=O)c3ccc(OC(C)C)cc3)nc12`, the INHIBITION is -5.59%.

Consider `CCCS(=O)(=O)N1C[C@@H](Oc2ccccn2)[C@H]2OCCC[C@H]21`, for which the INHIBITION is -21.1%.

With `CC(=O)c1c(F)cccc1NCC(O)c1ccc(F)c(F)c1` (configuration not stated), the INHIBITION amounted to 15.7%.

In the case of `CNc1cnc(CC2COCCN(Cc3ccccc3)C2)cn1` (configuration not stated), the INHIBITION is 9.05%.

For the compound `CN(Cc1ccc2c(c1)OCCO2)C(=O)NCCc1cnn(C)c1`, the INHIBITION was 47.6%.

Take `Cc1nccn1C1CCCN(C(=O)CCNc2ncccn2)C1` (configuration not stated): the INHIBITION is reported as 5.03%.

As to `Cc1ccc(CN2CC[C@@H]3OCCN(S(C)(=O)=O)[C@H]3CC2)s1`, the INHIBITION amounted to 34.5%.

In the case of `Cn1cc(C(=O)NCc2ccc(N3CCCC3)nc2)ccc1=O`, the INHIBITION is 35.9%.

Regarding `Cc1cc(N2CCC(N(C)C(=O)Nc3ccccc3)CC2)nc(C)n1`, the INHIBITION is on record as 4.71%.

Take `CN1CCN(C(CNC(=O)c2ccc(Cl)cc2F)c2cccs2)CC1` (configuration not stated): the INHIBITION is 66.7%.

On to `Cc1noc([C@]23COC[C@H]2CN(C(=O)CN(C)C)C3)n1`, for which the INHIBITION amounted to 46.6%.

`CC(C)CNC(=O)C1=NOC2(CCN(Cc3cccc(C#N)c3)C2)C1` (configuration not stated): the INHIBITION is recorded as 20.6%.

On to `Cc1cnc2[nH]c(C(F)(F)F)c(CN3CCSCC3)c2c1`, for which the INHIBITION worked out at 21.1%.

Regarding `Cc1nccn1-c1ccc(NC(=O)C2CCCN2Cc2ccoc2)cc1` (configuration not stated), the INHIBITION was 54.4%.

Turning to `CCCc1cc(CNC2CCN(c3nc(C)cc(C)n3)CC2)on1`, the INHIBITION stood at 35.2%.

Turning to `Cc1nn(C)c(C)c1CCn1cncc1-c1ccc2c(c1)CC(C)N2C` (configuration not stated), the INHIBITION was 22.8%.

For `CC(C)C(=O)NCc1ccnc(Oc2ccc(F)cc2)c1`, the INHIBITION was found to be 32.5%.

Turning to `COCC1c2c(cnn2C)CCN1Cc1ccco1` (configuration not stated), the INHIBITION stood at 35.8%.

In the case of `CN(C)CC1COCCN1C(=O)C1(c2cccs2)CCCC1` (configuration not stated), the INHIBITION was 36.2%.

Regarding `CCN(CC)CC(=O)N1CCCC1Cn1cccn1` (configuration not stated), the INHIBITION is listed as 21.5%.

As for `CCS(=O)(=O)N1CCc2c(CN3CCOCC3)cncc2C1`, the INHIBITION is given as 92.1%.
